How the values were obtained:
Assay in all cases: DAPPL (digital affinity profiling via proximity ligation, sequencing); 10 mM Tris-HCl pH 7.5, 50 mM NaCl, 1 mM DTT, 4% glycerol, room temperature, 30 min; GST-TFs on glutathione beads, 16-mer random dsDNA library, 0.1% formaldehyde crosslink after washing; high values mean tight binding
FEV = target: T1, FEV (Homo sapiens, UniProt Q99581 1-238); conditions: protein: recombinant; tags: N-terminal GST; dsDNA, one strand shown
T1 sequence: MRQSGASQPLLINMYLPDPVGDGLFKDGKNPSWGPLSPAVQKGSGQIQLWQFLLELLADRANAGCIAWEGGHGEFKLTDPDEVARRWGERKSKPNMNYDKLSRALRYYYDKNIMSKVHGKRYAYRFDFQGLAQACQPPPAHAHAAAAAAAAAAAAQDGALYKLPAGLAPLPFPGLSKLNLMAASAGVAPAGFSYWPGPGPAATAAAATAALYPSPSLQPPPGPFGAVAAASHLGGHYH
Method in brief: (§1)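 A tag-only sample was pooled with DNA-barcoded human transcription factors that had been expressed in yeast as GST fusions and captured on glutathione beads. The pools were incubated for 30 min at room temperature with 200 nmole of a random double-stranded 16-mer DNA library in Tris/NaCl/DTT/glycerol buffer, then washed, crosslinked with 0.1% formaldehyde, proximity-ligated (BsaI/T4 ligase, 1 h, 37 °C), PCR-amplified and sequenced on an Illumina NextSeq500. Binding signal is each hexamer's read frequency for a factor divided by its frequency for the tag-only sample.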

ETV5 = ETV5 (Homo sapiens, UniProt P41161 1-510); conditions: protein: recombinant; tags: N-terminal GST; dsDNA, one strand shown
Method in brief: as §1

SPIC = target: T2, SPIC (Homo sapiens, UniProt Q8N5J4 1-248); conditions: protein: recombinant; tags: N-terminal GST; dsDNA, one strand shown
T2 sequence: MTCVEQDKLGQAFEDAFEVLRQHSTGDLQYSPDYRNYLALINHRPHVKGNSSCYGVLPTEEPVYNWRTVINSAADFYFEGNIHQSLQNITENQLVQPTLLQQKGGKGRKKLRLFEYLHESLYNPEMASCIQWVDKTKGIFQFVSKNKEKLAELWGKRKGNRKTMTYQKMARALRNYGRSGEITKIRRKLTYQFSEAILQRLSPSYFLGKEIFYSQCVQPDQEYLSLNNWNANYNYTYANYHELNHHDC
Method in brief: as §1

ELF4 = ELF4 (Homo sapiens, UniProt Q99607 1-663); conditions: protein: recombinant; tags: N-terminal GST; dsDNA, one strand shown
Method in brief: as §1

ELK4 = target: T3, ELK4 (Homo sapiens, UniProt P28324-2 1-405); conditions: protein: recombinant; tags: N-terminal GST; dsDNA, one strand shown
T3 sequence: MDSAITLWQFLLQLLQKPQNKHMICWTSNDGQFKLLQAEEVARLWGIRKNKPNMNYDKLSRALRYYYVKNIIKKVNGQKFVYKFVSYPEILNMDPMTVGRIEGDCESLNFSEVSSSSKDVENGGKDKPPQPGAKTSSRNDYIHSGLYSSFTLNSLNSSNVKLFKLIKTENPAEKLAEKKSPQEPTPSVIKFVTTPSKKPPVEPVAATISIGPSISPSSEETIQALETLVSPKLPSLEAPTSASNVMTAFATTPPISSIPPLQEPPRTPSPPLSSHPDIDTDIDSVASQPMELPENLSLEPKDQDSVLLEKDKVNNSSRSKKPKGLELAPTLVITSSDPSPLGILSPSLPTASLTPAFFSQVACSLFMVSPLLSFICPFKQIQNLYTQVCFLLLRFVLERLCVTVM
Method in brief: as §1

ETV2 = target: T4, ETV2 (Homo sapiens, UniProt O00321 1-342); conditions: protein: recombinant; tags: N-terminal GST; dsDNA, one strand shown
T4 sequence: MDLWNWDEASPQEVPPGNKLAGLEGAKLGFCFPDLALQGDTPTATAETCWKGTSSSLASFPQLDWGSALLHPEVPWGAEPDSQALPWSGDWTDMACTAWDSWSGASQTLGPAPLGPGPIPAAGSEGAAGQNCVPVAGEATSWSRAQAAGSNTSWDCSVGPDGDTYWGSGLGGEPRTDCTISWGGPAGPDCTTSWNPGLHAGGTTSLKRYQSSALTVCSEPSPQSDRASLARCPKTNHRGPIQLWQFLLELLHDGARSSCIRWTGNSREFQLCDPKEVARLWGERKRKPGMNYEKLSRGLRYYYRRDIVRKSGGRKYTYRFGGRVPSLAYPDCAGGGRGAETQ
Method in brief: as §1

ELF3 = target: T5, ELF3 (Homo sapiens, UniProt P78545 1-371); conditions: protein: recombinant; tags: N-terminal GST; dsDNA, one strand shown
T5 sequence: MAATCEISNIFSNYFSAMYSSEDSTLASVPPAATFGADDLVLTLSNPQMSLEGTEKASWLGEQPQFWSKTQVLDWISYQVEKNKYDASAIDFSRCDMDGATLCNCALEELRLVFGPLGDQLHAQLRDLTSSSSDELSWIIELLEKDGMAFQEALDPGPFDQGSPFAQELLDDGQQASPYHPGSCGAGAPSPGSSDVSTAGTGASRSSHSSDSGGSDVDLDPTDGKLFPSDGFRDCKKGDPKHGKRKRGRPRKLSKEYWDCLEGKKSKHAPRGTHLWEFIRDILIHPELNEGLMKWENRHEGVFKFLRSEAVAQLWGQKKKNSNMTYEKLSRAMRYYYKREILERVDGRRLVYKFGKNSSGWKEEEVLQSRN
Method in brief: as §1

CRX = CRX (Homo sapiens, UniProt O43186 1-299); conditions: protein: recombinant; tags: N-terminal GST; dsDNA, one strand shown
Method in brief: as §1

ETV1 = ETV1 (Homo sapiens, UniProt P50549 1-477); conditions: protein: recombinant; tags: N-terminal GST; dsDNA, one strand shown
Method in brief: as §1

ERF = target: T6, ERF (Homo sapiens, UniProt P50548 1-548); conditions: protein: recombinant; tags: N-terminal GST; dsDNA, one strand shown
T6 sequence: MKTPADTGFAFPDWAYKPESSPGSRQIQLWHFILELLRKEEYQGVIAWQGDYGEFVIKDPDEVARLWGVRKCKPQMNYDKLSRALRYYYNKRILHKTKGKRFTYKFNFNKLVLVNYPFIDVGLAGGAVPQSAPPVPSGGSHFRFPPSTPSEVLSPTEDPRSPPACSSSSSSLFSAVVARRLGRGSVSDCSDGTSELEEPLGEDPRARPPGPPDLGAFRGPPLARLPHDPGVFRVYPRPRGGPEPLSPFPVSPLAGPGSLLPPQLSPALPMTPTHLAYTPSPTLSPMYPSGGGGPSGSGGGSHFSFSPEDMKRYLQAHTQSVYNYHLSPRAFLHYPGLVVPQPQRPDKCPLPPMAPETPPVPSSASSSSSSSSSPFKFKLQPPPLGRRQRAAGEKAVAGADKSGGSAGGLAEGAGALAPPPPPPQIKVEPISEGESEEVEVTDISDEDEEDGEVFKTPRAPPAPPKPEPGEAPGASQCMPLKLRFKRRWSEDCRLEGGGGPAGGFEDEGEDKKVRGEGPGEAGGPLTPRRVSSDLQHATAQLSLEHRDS
Method in brief: as §1

ETV3L = target: T7, ETV3L (Homo sapiens, UniProt Q6ZN32 1-361); conditions: protein: recombinant; tags: N-terminal GST; dsDNA, one strand shown
T7 sequence: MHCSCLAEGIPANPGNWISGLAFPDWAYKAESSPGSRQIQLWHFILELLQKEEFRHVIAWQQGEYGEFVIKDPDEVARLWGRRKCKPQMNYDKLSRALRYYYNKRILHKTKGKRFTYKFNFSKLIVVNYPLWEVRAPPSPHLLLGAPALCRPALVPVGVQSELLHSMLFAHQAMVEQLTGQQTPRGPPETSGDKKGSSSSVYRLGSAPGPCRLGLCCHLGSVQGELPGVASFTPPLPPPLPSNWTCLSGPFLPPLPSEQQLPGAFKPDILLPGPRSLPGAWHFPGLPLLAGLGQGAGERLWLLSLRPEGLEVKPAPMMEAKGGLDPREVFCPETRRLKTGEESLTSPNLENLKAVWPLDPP
Method in brief: as §1

ETS2 = target: T8, ETS2 (Homo sapiens, UniProt P15036 1-469); conditions: protein: recombinant; tags: N-terminal GST; dsDNA, one strand shown
T8 sequence: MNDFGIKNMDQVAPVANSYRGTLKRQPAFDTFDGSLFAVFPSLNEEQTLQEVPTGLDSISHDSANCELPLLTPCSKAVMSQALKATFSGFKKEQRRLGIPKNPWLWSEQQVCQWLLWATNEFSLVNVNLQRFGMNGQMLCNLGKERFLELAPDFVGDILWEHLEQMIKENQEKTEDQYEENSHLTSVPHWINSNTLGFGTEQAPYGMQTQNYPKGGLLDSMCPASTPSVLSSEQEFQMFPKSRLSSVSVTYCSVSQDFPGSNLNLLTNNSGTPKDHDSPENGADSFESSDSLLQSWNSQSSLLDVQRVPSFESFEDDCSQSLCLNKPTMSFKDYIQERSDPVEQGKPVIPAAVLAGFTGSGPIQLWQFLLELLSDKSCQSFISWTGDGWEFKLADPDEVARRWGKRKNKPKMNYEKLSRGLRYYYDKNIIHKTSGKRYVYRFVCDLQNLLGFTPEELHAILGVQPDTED
Method in brief: as §1

SPDEF = target: T9, SPDEF (Homo sapiens, UniProt O95238 1-335); conditions: protein: recombinant; tags: N-terminal GST; dsDNA, one strand shown
T9 sequence: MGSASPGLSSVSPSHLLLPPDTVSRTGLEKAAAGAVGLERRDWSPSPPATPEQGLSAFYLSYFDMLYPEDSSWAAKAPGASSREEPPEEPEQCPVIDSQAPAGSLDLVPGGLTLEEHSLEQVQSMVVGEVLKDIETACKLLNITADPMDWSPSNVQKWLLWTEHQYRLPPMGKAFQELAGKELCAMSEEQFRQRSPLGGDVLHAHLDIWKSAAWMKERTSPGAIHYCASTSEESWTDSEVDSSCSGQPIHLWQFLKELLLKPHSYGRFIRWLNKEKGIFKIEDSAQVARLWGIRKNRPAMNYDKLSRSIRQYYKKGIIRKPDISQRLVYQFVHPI
Method in brief: as §1

ETV7 = target: T10, ETV7 (Homo sapiens, UniProt Q9Y603 1-341); conditions: protein: recombinant; tags: N-terminal GST; dsDNA, one strand shown
T10 sequence: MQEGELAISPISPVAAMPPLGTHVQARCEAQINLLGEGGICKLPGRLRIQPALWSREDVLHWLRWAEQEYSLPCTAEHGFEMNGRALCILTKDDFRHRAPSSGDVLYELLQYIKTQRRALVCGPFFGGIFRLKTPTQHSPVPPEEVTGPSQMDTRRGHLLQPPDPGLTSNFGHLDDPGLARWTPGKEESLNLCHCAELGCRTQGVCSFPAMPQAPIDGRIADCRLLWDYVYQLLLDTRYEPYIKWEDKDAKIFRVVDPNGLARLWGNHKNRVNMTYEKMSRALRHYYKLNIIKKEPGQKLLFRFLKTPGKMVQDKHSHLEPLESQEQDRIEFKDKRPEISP
Method in brief: as §1

ELF5 = target: T11, ELF5 (Homo sapiens, UniProt Q9UKW6-2 1-255); conditions: protein: recombinant; tags: N-terminal GST; dsDNA, one strand shown
T11 sequence: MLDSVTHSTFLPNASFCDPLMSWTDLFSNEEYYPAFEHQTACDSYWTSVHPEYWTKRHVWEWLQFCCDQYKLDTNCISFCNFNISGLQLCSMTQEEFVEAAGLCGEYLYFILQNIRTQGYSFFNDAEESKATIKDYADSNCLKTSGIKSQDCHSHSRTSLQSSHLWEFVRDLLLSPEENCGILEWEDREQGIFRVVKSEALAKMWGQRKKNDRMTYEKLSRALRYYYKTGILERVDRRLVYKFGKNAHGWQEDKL
Method in brief: as §1

ETV3 = target: T12, ETV3 (Homo sapiens, UniProt P41162-2 1-143); conditions: protein: recombinant; tags: N-terminal GST; dsDNA, one strand shown
T12 sequence: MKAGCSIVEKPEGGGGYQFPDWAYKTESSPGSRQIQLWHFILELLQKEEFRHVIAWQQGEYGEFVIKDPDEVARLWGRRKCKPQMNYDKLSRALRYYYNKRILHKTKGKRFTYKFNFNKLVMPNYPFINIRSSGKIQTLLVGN
Method in brief: as §1

ETV6 = ETV6 (Homo sapiens, UniProt P41212 1-452); conditions: protein: recombinant; tags: N-terminal GST; dsDNA, one strand shown
Method in brief: as §1

HSF1 = HSF1 (Homo sapiens, UniProt Q00613 1-529); conditions: protein: recombinant; tags: N-terminal GST; chain copies: 3; dsDNA, one strand shown
Method in brief: as §1

Chain of CRX (O43186 whole entry): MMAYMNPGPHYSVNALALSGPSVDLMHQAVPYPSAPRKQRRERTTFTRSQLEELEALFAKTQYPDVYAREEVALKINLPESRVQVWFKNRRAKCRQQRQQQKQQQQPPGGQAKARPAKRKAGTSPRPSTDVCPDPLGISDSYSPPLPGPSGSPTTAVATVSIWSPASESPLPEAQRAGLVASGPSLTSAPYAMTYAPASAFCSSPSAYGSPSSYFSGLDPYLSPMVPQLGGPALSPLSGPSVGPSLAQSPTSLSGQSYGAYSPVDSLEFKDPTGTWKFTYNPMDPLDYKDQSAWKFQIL
Chain of ETV1 (P50549 whole entry): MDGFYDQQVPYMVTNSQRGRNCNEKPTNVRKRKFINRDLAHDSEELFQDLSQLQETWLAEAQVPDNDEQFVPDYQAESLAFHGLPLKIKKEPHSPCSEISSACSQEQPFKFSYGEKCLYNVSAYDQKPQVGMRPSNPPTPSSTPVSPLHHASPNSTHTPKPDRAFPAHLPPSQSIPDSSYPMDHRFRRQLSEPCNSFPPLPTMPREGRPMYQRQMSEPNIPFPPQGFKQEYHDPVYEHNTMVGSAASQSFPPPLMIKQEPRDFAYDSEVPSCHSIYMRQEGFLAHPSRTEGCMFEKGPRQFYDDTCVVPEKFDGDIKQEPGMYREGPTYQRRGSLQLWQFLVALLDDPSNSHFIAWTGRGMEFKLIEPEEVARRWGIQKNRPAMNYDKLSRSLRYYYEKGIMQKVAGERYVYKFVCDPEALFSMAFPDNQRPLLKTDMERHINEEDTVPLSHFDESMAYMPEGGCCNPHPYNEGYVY
Chain of ETV6 (P41212 whole entry): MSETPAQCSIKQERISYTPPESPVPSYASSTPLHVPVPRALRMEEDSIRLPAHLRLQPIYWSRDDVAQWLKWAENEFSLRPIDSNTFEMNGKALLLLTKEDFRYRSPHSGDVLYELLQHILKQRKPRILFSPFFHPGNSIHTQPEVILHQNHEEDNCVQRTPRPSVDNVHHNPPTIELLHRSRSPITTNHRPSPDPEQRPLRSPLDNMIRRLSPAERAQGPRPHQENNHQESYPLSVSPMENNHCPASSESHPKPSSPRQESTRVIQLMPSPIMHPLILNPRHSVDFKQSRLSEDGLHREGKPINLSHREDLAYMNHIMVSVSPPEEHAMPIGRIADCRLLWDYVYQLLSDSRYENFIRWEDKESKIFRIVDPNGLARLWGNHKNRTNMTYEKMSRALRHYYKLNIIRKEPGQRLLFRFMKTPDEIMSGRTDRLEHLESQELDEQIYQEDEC
Chain of ETV5 (P41161 whole entry): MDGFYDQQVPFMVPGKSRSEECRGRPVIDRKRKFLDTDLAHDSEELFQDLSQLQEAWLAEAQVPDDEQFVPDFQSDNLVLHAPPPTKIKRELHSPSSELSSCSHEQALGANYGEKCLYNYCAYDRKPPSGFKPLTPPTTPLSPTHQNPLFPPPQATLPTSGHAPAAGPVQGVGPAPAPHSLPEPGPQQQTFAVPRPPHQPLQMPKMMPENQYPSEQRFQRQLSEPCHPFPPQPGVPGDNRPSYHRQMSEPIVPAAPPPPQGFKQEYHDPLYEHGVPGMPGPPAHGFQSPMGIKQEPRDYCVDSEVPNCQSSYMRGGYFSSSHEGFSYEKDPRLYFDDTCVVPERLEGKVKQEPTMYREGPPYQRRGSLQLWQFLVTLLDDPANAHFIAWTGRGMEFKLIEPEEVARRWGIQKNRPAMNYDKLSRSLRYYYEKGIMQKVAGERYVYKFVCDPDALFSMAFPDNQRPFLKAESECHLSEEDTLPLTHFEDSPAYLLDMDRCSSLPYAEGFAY
Chain of ELF4 (Q99607 whole entry): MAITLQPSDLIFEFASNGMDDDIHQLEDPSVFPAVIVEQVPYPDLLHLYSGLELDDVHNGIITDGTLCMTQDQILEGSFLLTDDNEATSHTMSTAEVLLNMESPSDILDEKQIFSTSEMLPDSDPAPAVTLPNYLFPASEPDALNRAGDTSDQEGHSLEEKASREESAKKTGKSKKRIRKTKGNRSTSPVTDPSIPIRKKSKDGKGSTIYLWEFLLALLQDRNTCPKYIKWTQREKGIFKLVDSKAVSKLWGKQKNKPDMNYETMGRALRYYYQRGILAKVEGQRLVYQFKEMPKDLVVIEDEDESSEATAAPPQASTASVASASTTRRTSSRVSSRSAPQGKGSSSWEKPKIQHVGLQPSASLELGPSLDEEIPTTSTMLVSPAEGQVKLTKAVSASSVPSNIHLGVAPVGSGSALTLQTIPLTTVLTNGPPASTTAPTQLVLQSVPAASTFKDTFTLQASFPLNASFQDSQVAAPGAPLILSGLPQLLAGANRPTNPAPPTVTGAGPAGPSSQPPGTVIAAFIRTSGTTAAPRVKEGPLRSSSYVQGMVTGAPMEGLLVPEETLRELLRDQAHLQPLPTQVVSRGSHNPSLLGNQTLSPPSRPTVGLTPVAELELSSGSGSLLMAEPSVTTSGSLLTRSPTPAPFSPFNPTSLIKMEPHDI
Chain of HSF1 (Q00613 whole entry): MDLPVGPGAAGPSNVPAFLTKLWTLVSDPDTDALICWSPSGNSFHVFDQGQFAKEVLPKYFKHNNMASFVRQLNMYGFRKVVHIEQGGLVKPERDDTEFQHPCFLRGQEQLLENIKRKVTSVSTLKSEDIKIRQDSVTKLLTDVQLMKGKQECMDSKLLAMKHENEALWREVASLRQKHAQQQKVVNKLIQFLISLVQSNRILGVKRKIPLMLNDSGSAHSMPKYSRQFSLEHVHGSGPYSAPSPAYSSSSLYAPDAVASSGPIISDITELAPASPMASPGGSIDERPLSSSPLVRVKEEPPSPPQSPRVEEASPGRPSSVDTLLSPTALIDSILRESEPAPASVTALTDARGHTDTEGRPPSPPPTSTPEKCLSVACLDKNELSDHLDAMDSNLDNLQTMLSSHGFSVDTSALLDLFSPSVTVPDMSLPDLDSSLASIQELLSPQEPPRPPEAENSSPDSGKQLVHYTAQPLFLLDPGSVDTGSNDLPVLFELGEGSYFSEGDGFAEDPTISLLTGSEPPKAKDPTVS

Row | Sequence | binding signal (FEV) | binding signal (ETV5) | binding signal (SPIC) | binding signal (ELF4) | binding signal (ELK4) | binding signal (ETV2) | binding signal (ELF3) | binding signal (CRX) | binding signal (ETV1) | binding signal (ERF) | binding signal (ETV3L) | binding signal (ETS2) | binding signal (SPDEF) | binding signal (ETV7) | binding signal (ELF5) | binding signal (ETV3) | binding signal (ETV6) | binding signal (HSF1)
1 | ATACGT | 1.11 fold enrichment (6-mer frequency, TF over GST control) | 1.13 fold enrichment (6-mer frequency, TF over GST control) | 1.09 fold enrichment (6-mer frequency, TF over GST control) | 1.08 fold enrichment (6-mer frequency, TF over GST control) | 1.15 fold enrichment (6-mer frequency, TF over GST control) | 1.04 fold enrichment (6-mer frequency, TF over GST control) | 1.1 fold enrichment (6-mer frequency, TF over GST control) | 1.01 fold enrichment (6-mer frequency, TF over GST control) | 1.13 fold enrichment (6-mer frequency, TF over GST control) | 1.11 fold enrichment (6-mer frequency, TF over GST control) | 1.18 fold enrichment (6-mer frequency, TF over GST control) | 1.19 fold enrichment (6-mer frequency, TF over GST control) | 1.23 fold enrichment (6-mer frequency, TF over GST control) | 1.1 fold enrichment (6-mer frequency, TF over GST control) | 1.14 fold enrichment (6-mer frequency, TF over GST control) | 1.14 fold enrichment (6-mer frequency, TF over GST control) | 1.14 fold enrichment (6-mer frequency, TF over GST control) | 
2 | GGCATT | 1.04 fold enrichment (6-mer frequency, TF over GST control) | 1.05 fold enrichment (6-mer frequency, TF over GST control) |  |  | 1.08 fold enrichment (6-mer frequency, TF over GST control) | 1.02 fold enrichment (6-mer frequency, TF over GST control) |  | 1.29 fold enrichment (6-mer frequency, TF over GST control) | 1.1 fold enrichment (6-mer frequency, TF over GST control) | 1.08 fold enrichment (6-mer frequency, TF over GST control) | 1.06 fold enrichment (6-mer frequency, TF over GST control) | 1.09 fold enrichment (6-mer frequency, TF over GST control) | 1 fold enrichment (6-mer frequency, TF over GST control) | 1.05 fold enrichment (6-mer frequency, TF over GST control) |  | 1.07 fold enrichment (6-mer frequency, TF over GST control) | 1.12 fold enrichment (6-mer frequency, TF over GST control) | 1.12 fold enrichment (6-mer frequency, TF over GST control)

Reference: PMC7862700, “An all-to-all approach to the identification of sequence-specific readers for epigenetic DNA modifications on cytosine”
